# Assay results taken from PubChem BioAssay (NCI).
# The panel holds about 83,000 compounds, 20% with a hit somewhere; the sample as a whole holds those more often.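 Treatment: one concentration, 48 hours, 96-well format. Scoring: percent growth, with anything below 10 considered active.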 A number with no mark means an inactive call. Calls of active or inactive are those of the source.
# How the values were obtained:
# Assay in all cases: NCI-60 one-dose screen, 48 h (100 = growth as untreated, 0 = no growth, -100 = all killed)
# Conditions in all cases: 10 µM
# DU-145 prostate = tested on: DU-145 prostate
# K-562 leukemia = tested on: K-562 leukemia
# MALME-3M melanoma = tested on: MALME-3M melanoma
# MDA-MB-231 breast = tested on: MDA-MB-231 breast
# RXF 393 renal = tested on: RXF 393 renal
# SF-268 CNS = tested on: SF-268 CNS
# SF-295 CNS = tested on: SF-295 CNS
# SF-539 CNS = tested on: SF-539 CNS
# UACC-257 melanoma = tested on: UACC-257 melanoma
# M14 melanoma = tested on: M14 melanoma
SMILES,growth (DU-145 prostate),growth (K-562 leukemia),growth (MALME-3M melanoma),growth (MDA-MB-231 breast),growth (RXF 393 renal),growth (SF-268 CNS),growth (SF-295 CNS),growth (SF-539 CNS),growth (UACC-257 melanoma),growth (M14 melanoma)
COc1ccc(COC(=O)CC(C)C)cc1,107%,96.1%,100%,106%,101%,93%,97.1%,96.1%,87.7%,99.6%
O=C1/C(=C/c2ccc([N+](=O)[O-])s2)Oc2ccc(Cl)cc21,-73.5% (active),-11.2% (active),-56.8% (active),-57% (active),-63.9% (active),-57.9% (active),-16.2% (active),-91.3% (active),-54.5% (active),-44.4% (active)
COc1ccc(-c2nsc3c2NC(=O)CC3c2ccc(Cl)cc2)cc1 (stereo not given),98.4%,66.6%,78%,94.9%,105%,97.2%,79.2%,92.5%,82.5%,84.4%
COc1cc(C(=O)n2nc(N)c3c(C)cc(C)nc32)cc(OC)c1OC,93.3%,18.2%,89%,87.7%,83.2%,79.1%,75.9%,64.6%,90.9%,80.2%
CCC(CCNc1cc(OC)cc2cccnc12)CN1C(=O)c2ccccc2C1=O (stereo not given),118%,101%,132%,96%,117%,98.7%,106%,106%,119%,117%
O=C(Nc1ccc(Oc2ccc(Nc3nc4ccccc4s3)cc2)cc1)Nc1ccc(Cl)c(Cl)c1,39.1%,21.9%,47.9%,22.8%,56.5%,35.9%,17.8%,50.9%,61.3%,26.3%
CN(C)CCCN(Cc1ccccc1O)C(=S)Nc1ccc(Cl)cc1,121%,97.5%,101%,97%,93.4%,102%,94.7%,104%,101%,108%
CNC(=S)Sc1ccc([N+](=O)[O-])cc1[N+](=O)[O-],38.1%,7.74% (active),87.1%,50.8%,97.4%,94.2%,95.1%,25.9%,62.5%,24.3%
O=C1/C(=C/c2ccc(O)cc2)Oc2ccc(Cl)cc21,114%,96%,82.4%,60.1%,65.6%,93%,89.9%,66.7%,79%,93.9%
Cc1ccc(S(=O)(=O)Nc2cccc3[nH]c(C(F)(F)F)nc23)cc1,19%,11.6%,12.7%,31.4%,3.7% (active),60%,0.543% (active),-11.9% (active),43.1%,15.2%
O=C/C=C/c1ccc([N+](=O)[O-])cc1Cl,99.9%,63.7%,95.1%,122%,107%,93.1%,107%,96.8%,91.6%,90.8%
COc1ccc(-c2nnc(COc3ccc(NC(=O)Nc4cccc(C(F)(F)F)c4)cc3F)o2)cc1,71.9%,45.3%,60.5%,42.5%,86.6%,75.1%,64.2%,57.6%,71.8%,60.8%
O=C(O)CNS(=O)(=O)c1ccc(OCCOc2ccc(S(=O)(=O)NCC(=O)O)cc2)cc1,107%,104%,99.7%,108%,106%,98.9%,104%,93.6%,104%,104%
